Screens as filed in PubChem.
Gal4-VP16 FLuc – counter-screen for ROR gamma inhibitors: Gal4-VP16 reporter | AID 2546 | 310,000 compounds, 3.5% hits | Drosophila S2 Gal4-VP16 UAS-luciferase, luminescence, 20 h | Potency, µM (top dose mostly 53.6 µM), for inactives: top-dose activity, negative = inhibition, usual class: inhibitors;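 further: Gal4-VP16 expression switched on by copper sulfate through the metallothionein promoter; potency means the concentration at half of the fitted maximal effect; nearly all actives have a fitted effect of over 50% in size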
TDP1 cell CPT – growth inhibition of DT40 Tdp1-/-;hTDP1 cells with camptothecin (screen for TDP1 inhibitors). chicken DT40 Tdp1-/-;hTDP1 cells + 20 nM CPT, ATP luminescence, 48 h. Potency, µM (doses to about 46.2 µM), for inactives: at the highest dose activity change, negative = growth inhibition, hits mostly inhibitors. 420,000 compounds, 12% hits. AID 686979; further: potency means the concentration at half of the fitted maximal effect; nearly all actives have a fitted effect of over 55% in size
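Chicken DT40 Tdp1-/- cells stably complemented with human TDP1 were seeded at 400 cells/well in medium containing 20 nM camptothecin, exposed to pin-transferred compounds, and grown at 37 °C for at least 48 hr. Viability was read as ATP luminescence.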
ELG1 DNA repair – blocks ELG1-dependent DNA repair in HEK293T cells; Potency, µM (doses to about 46.1 µM), for the others: at the highest dose activity change, negative = inhibition, most hits filed as inhibitors; AID 504467; 330,000 compounds, 2.3% hits; HEK293T ELG1-luciferase reporter, luminescence, 16 h; DNA damage induced by 5-fluorouridine; further: potency means the concentration at half of the fitted maximal effect; nearly all actives have a fitted effect of over 55% in size
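HEK293T cells expressing luciferase-tagged ELG1 (2,000/well) received 5-Fluorouridine plus compound or DMSO for 16 hr at 37 °C. Luciferase was read by ONE-Glo luminescence after 30 min at room temperature.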
IL-1B inflam inh – inhibitors of inflammasome signaling (IL-1 beta secretion); 360,000 compounds, 4.7% hits; AID 743279; activity change, % at 57.5 µM; THP-1 LPS/ATP IL-1B secretion, AlphaLISA, 16 h; hits give low values; in the data active means activity change below about -50%; inconclusive means mostly about -30% to -49%
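THP-1 cells pretreated 1 hr with compounds (up to 57.5 uM final), then stimulated with LPS (250 ng/mL final) plus ATP (1.25 mM final); secreted IL-1B measured by AlphaLISA after 16 hr, decreased signal indicating inhibition.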
TDP1 cell noCPT – qHTS for Inhibitors of human tyrosyl-DNA phosphodiesterase 1 (TDP1): qHTS in cells in absence of CPT; DT40 Tdp1-/- hTDP1 cells, no CPT, ATP luminescence, 48 h; Potency, µM (top dose mostly 46.2 µM), inactives show top-dose activity change, negative = growth inhibition, most hits filed as inhibitors; 420,000 compounds, 15% hits; further: potency means the concentration at half of the fitted maximal effect; nearly all actives have a fitted effect of over 55% in size
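Stably hTDP1-transfected Tdp1-null chicken DT40 cells were treated with library compounds minus camptothecin and grown for at least 48 hr at 37 °C, after which cellular ATP was quantified by luminescence.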
RORgamma inh – ROR gamma (mouse) transcription inhibition; Drosophila S2 Gal4-RORgamma UAS-luciferase reporter, 20 h; Potency, µM (doses to about 53.6 µM), for inactives: at the top dose activity change, negative = inhibition, usual class: inhibitors; P51450; 310,000 compounds, 5.4% hits; AID 2551; further: potency means the concentration at half of the fitted maximal effect; nearly all actives have a fitted effect of over 60% in size
Target sequence (P51450 whole entry, looked up, the tested form may be a part): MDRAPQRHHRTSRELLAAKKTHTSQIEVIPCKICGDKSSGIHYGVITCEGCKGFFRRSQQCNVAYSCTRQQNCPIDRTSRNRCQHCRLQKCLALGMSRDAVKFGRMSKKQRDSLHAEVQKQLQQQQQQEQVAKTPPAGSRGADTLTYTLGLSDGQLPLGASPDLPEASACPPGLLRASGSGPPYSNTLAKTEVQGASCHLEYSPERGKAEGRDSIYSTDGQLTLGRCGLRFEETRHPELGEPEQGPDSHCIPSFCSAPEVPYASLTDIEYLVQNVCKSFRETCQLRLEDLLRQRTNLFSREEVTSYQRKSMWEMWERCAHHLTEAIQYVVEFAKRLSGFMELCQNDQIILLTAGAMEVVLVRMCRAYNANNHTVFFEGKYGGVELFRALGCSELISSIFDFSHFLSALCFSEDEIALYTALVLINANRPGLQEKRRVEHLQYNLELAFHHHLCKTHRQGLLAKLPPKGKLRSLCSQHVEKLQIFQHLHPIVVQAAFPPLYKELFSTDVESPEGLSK
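Schneider cells (Drosophila), stable Gal4 DBD–ROR gamma + UAS-luc; 1 hr cmpd preincubation; Cu2+ induction 700 uM final; 20 hr ambient; luminescence.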
* = called active by the depositor; i = inactive; ? = inconclusive; · = no result shown; [ ] = dose if it differs, or a comment. Most compounds without a hit are left out; they make up all but 21% or so of the library. Unless noted, the call rests on the fitted dose curve; in most records, active means well fitted curve in the direction sought with a large enough effect; inconclusive means small, poorly fitted or top-dose-only effect, or another doubt; inactive means no such curve, though single readings can be large; an effect the other way counts as inactive or inconclusive. On the % scale 0 is the no-effect control and ±100 the full control effect.

SMILES	Gal4-VP16 FLuc	TDP1 cell CPT	ELG1 DNA repair	IL-1B inflam inh	TDP1 cell noCPT	RORgamma inh
CN(C)C(=O)CSc1cccc2cccnc12	?	4.6µM*	?	-8	4.6µM*	10µM*
COc1ccc(NC(=O)C2CCN(S(=O)(=O)c3cccc4cccnc34)CC2)cc1OC	-1%	·	?	·	·	?
CCCOc1ccc(Oc2nc(NC)nc(N3CCOCC3)n2)nn1	·	?	·	·	-10%	·
Cc1oc(-c2cccc(Cl)c2)nc1CN1CCCC(C(=O)NC(C)c2ccc3c(c2)OCCO3)C1 (centres undefined)	-17%	21µM*	?	?	12µM*	-5%
COc1ccc(/C=C2/C(=O)ON=C2C)cc1Br	7%	?	15%	-88*	?	-1%
Cc1cc2oc(=O)cc(-c3ccccc3)c2c(C)c1-c1ccc(C(F)(F)F)cc1	5%	?	-2%	48	?	3%
CCOc1ccc(CCNC(=O)CCCc2nnc3n(CCCOC)c(=O)c4sccc4n23)cc1	·	?	·	·	-33%	·
COc1cc(OC)nc(C(NC(=O)C2CCN(Cc3ccc(Oc4ccccc4)cc3)CC2)c2ccccc2C)n1 (centres undefined)	·	?	·	-58*	?	·
COc1cccc(NS(=O)(=O)c2ccc3[nH]cc(C(=O)NCCc4ccc(C)cc4)c(=O)c3c2)c1	·	15µM*	·	·	16µM*	·
Cc1ccc(-c2nnc(Nc3ccc(C(N)=O)cc3)c3ccccc23)cc1S(N)(=O)=O	·	10%	·	·	0%	·
COc1ccccc1N=C1SC(C(=O)Nc2cccc(Cl)c2Cl)C(N)=C1C(N)=O (centres undefined)	0%	2.9µM*	?	-23	3.3µM*	16%
CC1(C)Cc2c(sc(NC(=O)C(=O)N3CCN(CCO)CC3)c2C(N)=O)CO1	-5%	23%	25%	13	-10%	-18%
C=C(C)COc1ccc(-c2[nH]ncc2Oc2ccc(OC)cc2)c(O)c1	?	?	28%	-14	?	13µM*
O=C(c1cccc(Cl)c1Cl)N(Cc1ccco1)Cc1cccs1	·	?	·	·	11µM*	·
O=C(Nc1ccc(F)cc1)Nc1nnc(SCC(=O)N2CCCCC2)s1	·	?	·	·	3.3µM*	·
CC(C)(C)NCC(O)COCc1ccc(Cl)cc1 (centres undefined)	-2%	?	-5%	-9	?	10%
CC1CCN(C(=O)c2ccc3c(c2NCCO)C(=O)c2ccccc2C3=O)CC1	-16%	23µM*	?	-23	18µM*	-42%
Cc1ccnc(SCC(=O)Nc2sccc2C#N)n1	12%	-2%	11%	0	1%	25%
CCOC(=O)N1CCN(Cc2ccc3c(c2)CN(C(=O)c2ccc4ncccc4c2)CCO3)CC1	·	-11%[9.04 µM]	·	·	23µM*	·
COc1ccc(C(C)(C)C)cc1NC(=O)c1ccc2ncsc2c1	-8%	?	?	-51*	?	?
Cc1cccc(NC(=O)c2ccc(CN3CCN(Cc4ccccc4)CC3)cc2)c1	-12%	1%	3%	60	-23%	2%
CC(=O)c1ccc(OCC(=O)NC(=O)NC2CCCC2)cc1	·	?	·	25	?	·
N#CCCn1nc2c(c1N)CCC2	·	12%	·	29	7%	·
COc1ccc(N=Cc2ccc(-c3ccccc3)o2)cc1	-3%	-6%	-11%	-8	-20%	11%
COc1ccc(NC(=S)NC(=O)c2ccc(Br)o2)cc1	?	1%	?	-8	?	1µM*
SMILES	Gal4-VP16 FLuc	TDP1 cell CPT	ELG1 DNA repair	IL-1B inflam inh	TDP1 cell noCPT	RORgamma inh
CC(C)(C)c1ccc(C(=O)N2CCC2(C)C(=O)Nc2cccc3ncccc23)cc1 (centres undefined)	·	23µM*	·	20	21µM*	·
Cn1c(C(=O)NCc2ccccc2Cl)cc2sc(Cl)cc21	·	-2%	·	·	?	·
CC(C)c1ccc(N(C(=O)c2snc(C(N)=O)c2N)C(C(=O)NC2CCCC2)c2ccncc2)cc1 (centres undefined)	-22%	18µM*	-3%	41	23µM*	32%
CCOc1ccc(N(C)S(=O)(=O)c2ccc(C)c(C(=O)Nc3nnc(C4CC4)s3)c2)cc1	·	-9%	-19%	-3	4.6µM*	·
C/C(=N\Nc1cc(N2CCOCC2)ncn1)c1ccc(O)cc1	4%	8.2µM*	21%	-95*	?	27%
CCNC(=O)C1(C)CCN(C(=O)c2ccccc2OC)C1 (centres undefined)	·	-7%	·	22	-23%	·
O=[N+]([O-])c1cccc(S(=O)(=O)N2CCN(c3nc(-c4ccccc4)nc4ccccc34)CC2)c1	·	-1%	·	·	-8%	·
Cc1c(C(=O)NC(C)(C)CO)sc2ncnc(NCCN(C)C)c12	·	12%[9.04 µM]	·	·	-10%	·
COc1ccc(/C=C/c2c(-c3cccc(C)c3)oc3ccc(N4CCOCC4)cc23)cc1	·	?	·	-3	-28%	·
Cc1ccc(-c2nnc(NC(=O)Cc3ccc(F)cc3)o2)c(C)c1	1.3µM*	10µM*	2%	-13	12µM*	1.4µM*
CCCCn1c(=N)n(CC(O)COc2ccccc2)c2ccccc21 (centres undefined)	-11%	12µM*	?	?	12µM*	22%
CCOc1cccc2sc(N(CCN(C)C)C(=O)/C=C/c3cccs3)nc12	-27%	7.3µM*	1%	-103*	23µM*	-35%
O=C(C1=C[C@H](c2coc3ccccc3c2=O)C[C@H](OCCCCO)O1)N1CCN(Cc2ccc3c(c2)OCO3)CC1	2%	21µM*	?	·	16µM*	19%
CN1CCN(C(=S)Nc2ccc(Cl)cc2)CC1	5%	-20%	6%	1	12%	0%
O=[N+]([O-])c1cc([N+](=O)[O-])c2cc3ccccc3nc2c1	2.8µM*	0.26µM*	-5%	-102*	0.52µM*	3.2µM*
COC(=O)c1ccccc1COc1cccn2c(N(C)Cc3cccs3)c(C)nc12	·	?	·	-78*	?	·
